The record followed here is PubChem BioAssay (NCATS).

Records with an inconclusive call do not appear. The source made the active and inactive calls. Unless noted, calls follow the shape of the full dose curve.

Experiment [1] is described as follows: Confirmatory qHTS for activators (rescue) of SARS-CoV-2 Cytopathic Effect (CPE) (AID 1508606). Also: potency is read from the fitted curve at half-maximal effect; nearly all actives have a fitted effect of over 70% in size. For orientation: In qHTS, concentration-response curves come from the screen itself.
The nature of experiment [2]: Primary qHTS for Vero E6 cytotoxicity: counterscreen for inhibitors of SARS-S pseudo-typed particle cell entry (AID 1479150). Also: potency is read from the fitted curve at half-maximal effect.
Experiment [3] in a line: Primary qHTS for inhibitors of MERS-S pseudo-typed particle cell entry (AID 1479149). Also: potency is read from the fitted curve at half-maximal effect; nearly all actives have a fitted effect of over 60% in size.
A short description of experiment [4]: Primary qHTS for inhibitors of La Crosse Virus (LACV) - induced cell death in SH-SY5Y cells (AID 1508616; active = well fitted curve in the direction sought with a large enough effect; an effect the other way counts as inactive or inconclusive;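 also: top concentration of the series differs between compounds; higher means more rescue of cells from virus-induced death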). A digest of the protocol:
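Screening measures cell viability in LACV-infected SH-SY5Y cultures. Compound was added before virus (0.01 MOI), and ATP was detected by luminescence 6 days later.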

Experiment [5] can be described thus: Counterscreen qHTS for small molecule stabilizers of the endoplasmic reticulum resident proteome: GLuc-NoTag assay (AID 1508627; active = well fitted curve in the direction sought with a large enough effect; an effect the other way counts as inactive or inconclusive; also: potency is read from the fitted curve at half-maximal effect). A digest of the protocol: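 Secreted GLuc lacking the SERCaMP modification is measured in SH-SY5Y cells exposed to compound for 19 h and then to thapsigargin (100 nM, 4 h) to deplete ER calcium; hits retested at 11 concentrations, up to 76.6 uM.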
(A counterscreen serves to expose hits that act by an unwanted route or on another target.)

Experiment [6] in a line: Cell Viability qHTS for small molecule stabilizers of the endoplasmic reticulum resident proteome (AID 1508629; active = well fitted curve in the direction sought with a large enough effect; an effect the other way counts as inactive or inconclusive;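 also: potency is read from the fitted curve at half-maximal effect; compound exposure about 46 h in total before the viability read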). Conditions: cell viability counter-screen, 100 nM thapsigargin for final 4 h.
Experiment [7] can be described thus: A High-Content qHTS Against Drug Library for the Identification of Small Molecules that Inhibit DYT1 Early Onset Primary Dystonia-Associated Cell Pathology (AID 1645839). Also: series mostly up to about 46 µM. A digest of the protocol: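 Induced EGFP-delE TorsinA cells are imaged after 48 h of compound treatment. Punctate fusion-protein distribution gives the %pathology value, while nuclei counts flag toxicity. Wild-type EGFP-hTOR1A cells define the normal pattern.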

Experiment [8] is described as follows: Confirmatory qHTS for VERO E6 Cytotoxicity Assay: Counterscreen for SARS-CoV-2 CPE Assay (AID 1508605). Also: nearly all actives have a fitted effect of over 60% in size. Also: potency is read from the fitted curve at half-maximal effect.

For the molecule `CN(C)CCCN1c2ccccc2Sc2ccc(C(F)(F)F)cc21`, in experiment [1], the Potency is 10 µM (active). `CC1=CC(=O)c2ccccc2C1=O`: the Potency entry in experiment [2] is “inactive”. The same measure, in the same setting: as for `NC(N)=N/N=C/c1c(Cl)cccc1Cl`, the entry is “inactive”. For the molecule `O=C(Oc1cccc2cccnc12)c1ccccc1`, the Potency in experiment [3] is 12.6 µM (active); in experiment [2] it was 5.62 µM (active). Take `CN(C(=O)CN(CCO)CC(=O)N(C)C(C)(C)Cc1ccccc1)C(C)(C)Cc1ccccc1`: in experiment [2], the Potency entry was “inactive”. For `CC[n+]1c(-c2ccccc2)c2cc(N)ccc2c2ccc(N)cc21`, the molecule was called inactive in experiment [4] and in experiment [7]. The Potency is 20 µM (active) in experiment [5] and 3.16 µM (active) in experiment [6]. Turning to `CCCCOc1ccc(C(=O)CCN2CCCCC2)cc1`, the Potency result in experiment [2] is “inactive”. Regarding `CN1CCN(CCCN2c3ccccc3Sc3ccc(S(=O)(=O)N(C)C)cc32)CC1`, in experiment [8], the Potency result was “inactive”. For `O=C(CCC1CCN(Cc2ccccc2)CC1)c1ccc2c(c1)NCCCC2`, the Potency result in experiment [2] and in experiment [8] was “inactive” each time. `COc1ccc2cc1Oc1ccc(cc1)C[C@H]1c3c(cc4c(c3Oc3cc5c(cc3OC)CCN(C)[C@@H]5C2)OCO4)CCN1C`: the Potency is 3.55 µM (active) in experiment [3], 11.2 µM (active) in experiment [8] and 1 µM (active) in experiment [1]. For `CN1CCCN(C(c2ccccc2)c2ccc(Cl)cc2)CC1` (stereo not given), in experiment [2], the Potency result was “inactive”. Further, the Potency in experiment [1] was 10 µM (active). As for `COc1ccc(CCN2CCC(Nc3nc4ccccc4n3Cc3ccc(F)cc3)CC2)cc1`, the Potency in experiment [3] is 12.6 µM (active).
